Measurements: PubChem BioAssay (Tox21)
Records with an inconclusive call do not appear. Unmarked numbers belong to inactive results. Active and inactive are the calls of the source. Calls follow the shape of the dose curve; as a rule, active = well fitted activation curve with a large enough effect in the signal ratio in the repeat runs (not every such curve was filed as active); inconclusive = weak or mixed curves, or effect the other way; inactive = no such curve, though single readings can be large or run the other way; the % refers to the signal ratio.

Target: Peroxisome proliferator-activated receptor gamma (Homo sapiens) (UniProt P37231)
Sequence (P37231 whole entry, looked up): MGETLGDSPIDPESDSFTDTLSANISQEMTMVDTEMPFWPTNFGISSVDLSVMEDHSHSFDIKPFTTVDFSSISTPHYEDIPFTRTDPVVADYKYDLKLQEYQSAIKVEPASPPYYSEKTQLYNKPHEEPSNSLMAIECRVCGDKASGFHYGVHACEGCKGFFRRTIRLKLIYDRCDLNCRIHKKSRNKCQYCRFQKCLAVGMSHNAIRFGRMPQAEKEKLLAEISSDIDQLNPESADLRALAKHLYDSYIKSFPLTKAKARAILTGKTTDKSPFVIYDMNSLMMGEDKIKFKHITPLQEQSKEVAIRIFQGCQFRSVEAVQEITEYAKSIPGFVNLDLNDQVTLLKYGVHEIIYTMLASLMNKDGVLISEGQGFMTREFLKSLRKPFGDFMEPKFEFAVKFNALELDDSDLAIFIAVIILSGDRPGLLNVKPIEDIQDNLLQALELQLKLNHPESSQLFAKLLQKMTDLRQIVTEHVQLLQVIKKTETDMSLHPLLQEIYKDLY
Test: qHTS assay to identify small molecule agonists of the peroxisome proliferator-activated receptor gamma (PPARg) signaling pathway (AID 743094)
Settings: HEK293H PPARg-UAS-bla, beta-lactamase FRET ratio, 17 h; series mostly up to 57 µM; activation: at the top concentration
Excerpt: U.S. Tox21 Program National Center for Advancing Translational Sciences [NCATS] NIH Chemical Genomics Center [NCGC] U.S. Environmental Protection Agency [EPA] National Institutes of Environmental Health Sciences [NIEHS] National Toxicology Program [NTP] U.S. Food and Drug Administration [FDA] Tox21 Assay Overview: The peroxisome proliferator-activated receptors (PPARs) are lipid-activated transcription factors of the nuclear receptor superfamily with three distinct subtypes namely PPAR alpha, PPAR delta (also called PPAR beta) and PPAR gamma (PPARg). All these subtypes heterodimerize with Retinoid X receptor (RXR) and these heterodimers regulate transcription of various genes. PPAR-gamma receptor (glitazone receptor) is involved in the regulation of glucose and lipid metabolism. To identify the compounds that activate PPAR-gamma signaling, GeneBLAzer PPAR gamma UAS-bla HEK293H cell line (Invitrogen, Carlsbad, CA, USA) containing a beta-lactamase reporter gene under control of the control of an upstream activator sequence (UAS) stably integrated into HEK293H cells was used to screen Tox21 compound library.
Tox21 Assay Protocol Summary: PPARg-bla cells were dispensed at 3000 cells/6uL/well in 1536-well black wall/clear bottom plates using a Multidrop Combi (Thermo Fisher Scientific, Waltham, MA) dispenser. After the assay plates were incubated at 37C and 5% CO2 for 5 h, 23 nL of compounds dissolved in DMSO, positive controls or DMSO only was transferred to the assay plate by a Pintool station (Kalypsys, San Diego, CA). The assay plates were incubated at 37C for 17 h. After 1 uL of LiveBLAzerTM B/G FRET substrate was added using a Bioraptr Flying Reagent Dispenser (FRD) workstation (Beckman Coulter, Indianapolis, IN, USA), the plates were incubated at room temperature for 1 h, and fluorescence intensity was measured by an Envision plate reader (PerkinElmer, Shelton, CT).
% is scaled to controls: 0 for no effect and ±100 for the full control effect.

| Structure (SMILES) | activation | outcome |
| --- | --- | --- |
| N#Cc1ccc(C2CCCc3cncn32)cc1 (stereo not given) | 0.85% [at 26.2 µM] | – |
| O=C(O)CN(CCOCCOCCN(CC(=O)O)CC(=O)O)CC(=O)O | -1.02% | – |
| CCN1CCC[C@H]1CNC(=O)c1cc(S(N)(=O)=O)ccc1OC | 0.492% | – |
| C[N+](C)(C)CC(O)CC(=O)[O-] (stereo not given) | 1.92% | – |
| CCN(CC)CCOCCOC(=O)C1(c2ccccc2)CCCC1 | -1.38% | – |
| COC(=O)c1c(Cl)c(Cl)c(C(=O)OC)c(Cl)c1Cl | 6.4% | – |
| Nc1cc(=O)[nH]c(N)n1 | 5.41% | – |
| CCCc1cc(C(N)=S)ccn1 | 0.0788% | – |
| N[C@H]1CN(c2c(F)cc3c(=O)c(C(=O)O)cn(C4C[C@H]4F)c3c2Cl)CC12CC2 (stereo not given in full) | -0.0248% | – |
| O=Cc1cccc([N+](=O)[O-])c1 | -4.77% | – |
| C=COCC1CCC(CO)CC1 (stereo not given) | 1.28% | – |
| NC(CSCC(=O)O)C(=O)O (stereo not given) | -6.18% | – |
| C[C@H](NC(CCc1ccccc1)C(=O)O)C(=O)N1CCC[C@H]1C(=O)O (stereo not given in full) | -1.25% | – |
| CC(C(=O)O)c1ccc(CC2CCCC2=O)cc1 (stereo not given) | 0.0831% | – |
| N=C(N)c1ccc2cc(OC(=O)c3ccc(N=C(N)N)cc3)ccc2c1 | 0.139% | – |
| CN(C(=O)c1c(O)c2ccccc2n(C)c1=O)c1ccccc1 | -0.125% | – |
| CCCCCCCCS(=O)(=O)Cl | 1.93% [at 78.9 µM] | – |
| Nc1nc2c(ncn2COC(CO)CO)c(=O)[nH]1 | -0.236% [at 26.2 µM] | – |
| Cc1cc2c(cc1S(N)(=O)=O)S(=O)(=O)CCC2 | -1.05% [at 26.2 µM] | – |
| CCCCCCCCCCCCCC=O | -7.22% [at 7.08 µM] | – |

| Structure (SMILES) | activation | outcome |
| --- | --- | --- |
| C[C@@H]1CCN(C(=O)[C@H](CCCN=C(N)N)NS(=O)(=O)c2cccc3c2NC[C@H](C)C3)[C@@H](C(=O)O)C1 | 2.17% | – |
| Cc1cccn2c(=O)c(-c3nnn[nH]3)cnc12 | 4.31% | – |
| Nc1ccc(S(=O)(=O)Nc2ccnn2-c2ccccc2)cc1 | 0.649% [at 26.2 µM] | – |
| c1ccc([C@H]2CN3CCSC3=N2)cc1 | -0.138% | – |
| N=c1nc(N2CCCCC2)cc(N)n1O | 0.788% | – |
| Cn1c(N)c(N=O)c(=O)n(C)c1=O | -2.54% [at 78.9 µM] | – |
| CC/C=C\CC/C=C/CO | 0.823% | – |
| CCCCOCCOCCOCCCC | -0.0845% | – |
| C=C[Si](OC(=C)C)(OC(=C)C)OC(=C)C | 2.18% | – |
| O=C1OC(=O)C2CCCCC12 (stereo not given) | -2.84% | – |
| C1CN(CCOCCN2CCOCC2)CCO1 | -3.73% | – |
| CCCCCSCCCCC | -1.16% | – |
| N[C@@H](C(=O)N[C@@H]1C(=O)N2C(C(=O)O)=C(Cl)CS[C@H]12)c1ccccc1 | 0.453% | – |
| O=c1cc(CO)occ1O | – | inactive |
| COc1ccc2c(c1)c(CC(=O)OCC(=O)O)c(C)n2C(=O)c1ccc(Cl)cc1 | -7.83% | – |
| FC(F)OC(Cl)C(F)(F)F (stereo not given) | – | inactive |
| Cc1c(NC(C)C)c(=O)n(-c2ccccc2)n1C | -0.808% | – |
| NC(=O)c1ccc(N)cc1 | -1.12% | – |
| CC(C)(C)c1ccc(O)c(O)c1 | -7.17% [at 78.9 µM] | – |
| CC(=O)OCC(CCn1cnc2cnc(N)nc21)COC(C)=O | 0.315% | – |
